This is part of a sample that, as a whole, favours compounds with a hit. Of some 79,000 tested, about 15% had one in any assay. Calls of active or inactive are those of the source. No stated cut-off is given here; in the data, active means growth inhibition above about 70%; inactive means the rest.
Columns and labels:
[1] = NCI Yeast Anticancer Drug Screen. Data for the rad52 strain (AID 147);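 further: 0% = growth of vehicle-treated control cultures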; settings: S. cerevisiae rad52 mutant growth inhibition, stronger effect = higher value
In short: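 Here a repair-compromised yeast strain receives each compound; its growth is then quantified and normalised to vehicle-only controls.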

[2] = NCI Yeast Anticancer Drug Screen. Data for the wt1 strain (AID 149);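 further: 0% = growth of vehicle-treated wt1 cultures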; settings: S. cerevisiae wt1 strain (SPY 50644) growth inhibition, stronger effect = higher value
In short: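 Using yeast strain wt1, compound-induced growth inhibition was determined against vehicle-treated cultures.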

[3] = NCI Yeast Anticancer Drug Screen. Data for the rad50EPP+ strain (AID 151);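 further: 0% = growth of vehicle-treated control cultures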; settings: S. cerevisiae rad50 mutant strain, stronger effect = higher value
In short: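 Read-out is yeast growth inhibition relative to vehicle; cells used were the rad50EPP+ strain.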

[4] = NCI Yeast Anticancer Drug Screen. Data for the mgt1 strain (AID 153); settings: S. cerevisiae mgt1 mutant growth inhibition, stronger effect = higher value
In short: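 Measured: inhibition of mgt1 yeast growth by compound, normalized to vehicle-treated cultures.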

[5] = NCI Yeast Anticancer Drug Screen. Data for the rad50 strain (AID 155);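 further: 0% = growth of vehicle-only cultures of the same strain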; settings: S. cerevisiae rad50 strain growth inhibition, stronger effect = higher value
In short: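 Relative growth inhibition (compound vs vehicle) was measured in yeast with a defined repair-gene alteration.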

[6] = NCI Yeast Anticancer Drug Screen. Data for the mec2-1 strain (AID 157); settings: S. cerevisiae mec2-1 strain, stronger effect = higher value
In short: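 Using mec2-1 yeast: add compound, measure growth, express inhibition versus vehicle-treated cultures.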

[7] = NCI Yeast Anticancer Drug Screen. Data for the rad14 strain (AID 159);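 further: 0% = growth of vehicle-treated control cultures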; settings: S. cerevisiae rad14 strain growth inhibition, stronger effect = higher value
In short: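 Screen for anticancer potential: a yeast strain altered in DNA damage repair is grown with compound, and reduced growth is quantified against vehicle controls.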

[8] = NCI Yeast Anticancer Drug Screen. Data for the sgs1 mgt1 strain (AID 161);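 further: 0% = growth of cultures given vehicle only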; settings: S. cerevisiae sgs1 mgt1 strain, stronger effect = higher value
In short: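 Yeast cells carrying a defined DNA-repair defect were exposed to test compounds. Growth inhibition was measured relative to vehicle-treated controls.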

[9] = NCI Yeast Anticancer Drug Screen. Data for the CLN2oe strain (AID 163);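 further: 0% = growth of vehicle-only control cultures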; settings: S. cerevisiae CLN2oe strain, stronger effect = higher value
In short: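 Whole-cell yeast growth assay. A strain engineered for altered cell-cycle control received compound, and inhibition relative to vehicle-treated cultures was recorded.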

[10] = NCI Yeast Anticancer Drug Screen. Data for the cln2 rad14 strain (AID 165);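 further: 0% = growth equal to vehicle treated cultures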; settings: S. cerevisiae cln2 rad14 strain, stronger effect = higher value
In short: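 Yeast strain cln2 rad14, bearing defects in cell cycle control and DNA repair, serves as the test system; values reflect growth inhibition compared with vehicle.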

[11] = NCI Yeast Anticancer Drug Screen. Data for the bub3 strain (AID 167); settings: S. cerevisiae bub3 mutant strain, stronger effect = higher value
In short: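 Screening used yeast with an engineered genetic alteration affecting cell cycle control. Compound-exposed cultures were compared with vehicle cultures, and reduced growth was taken as inhibition.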

[12] = NCI Yeast Anticancer Drug Screen. Data for the wt2 strain (AID 169);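 further: 0% = growth of vehicle-treated yeast cultures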; settings: S. cerevisiae wt2 strain growth inhibition, stronger effect = higher value
In short: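 Treated yeast vs. vehicle-treated yeast: growth inhibition determined.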

[13] = NCI Yeast Anticancer Drug Screen. Data for the mlh1 strain (AID 171);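 further: 0% = growth of vehicle-treated control cultures of the same strain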; settings: S. cerevisiae mlh1 strain growth inhibition, stronger effect = higher value
In short: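 A yeast strain with a defined genetic lesion serves as the test organism. Cultures receive compound or vehicle, and growth is measured.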

[14] = NCI Yeast Anticancer Drug Screen. Data for the sgs1 strain (AID 173);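 further: 0% = growth of vehicle-only control cultures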; settings: S. cerevisiae sgs1 mutant, stronger effect = higher value
In short: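 A genetically defined yeast mutant is incubated with the test compound, and its growth is compared to that of the same strain given vehicle.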

[15] = NCI Yeast Anticancer Drug Screen. Data for the mlh1 rad18 strain (AID 175); settings: S. cerevisiae mlh1 rad18 strain growth inhibition, stronger effect = higher value
In short: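 Steps: expose repair-defective yeast to compound; measure growth; express inhibition against vehicle-treated controls.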

[16] = NCI Yeast Anticancer Drug Screen. Data for the rad18 strain (AID 177); settings: S. cerevisiae rad18 mutant growth inhibition, stronger effect = higher value
In short: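 Measured value is growth inhibition of a yeast strain bearing a DNA repair alteration, referenced to vehicle-treated cells.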

[17] = at 5.0 µM (retest, dose inferred, filed as 0.5)
[18] = at 50.0 µM (retest, dose inferred, filed as 5.0)

Measured: growth inhibition

Brc1ccc(B2Nc3ccccc3N2)cc1
active: [5]; at 50.0 µM 73.8% | [8]; [18] 77% | [8]; at 50.0 µM 82.1% | [10]; at 50.0 µM 71.7% | [11]; [18] 73% | [11]; at 50.0 µM 84.8% | [15]; [18] 87% | [15]; at 50.0 µM 82.5%
inactive: [1]; at 1.2 µM 3% | [1]; at 3.7 µM 14% | [1]; at 11.0 µM 29% | [1]; at 33.0 µM 42% | [1]; at 100.0 µM 46% | [2]; at 1.2 µM -2% | [2]; at 3.7 µM -1% | [2]; at 11.0 µM 16% | [2]; at 33.0 µM 31% | [2]; at 100.0 µM 40% | [3]; at 1.2 µM 10% | [3]; at 3.7 µM 19% | [3]; at 11.0 µM 29% | [3]; at 33.0 µM 34% | [3]; at 100.0 µM 42% | [4]; at 1.2 µM -5% | [4]; at 3.7 µM -2% | [4]; at 11.0 µM 10% | [4]; at 33.0 µM 25% | [4]; at 100.0 µM 5% | [5]; at 1.2 µM 6% | [5]; at 3.7 µM 14% | [5]; [17] 21% | [5]; at 11.0 µM 29% | [5]; at 33.0 µM 44% | [5]; [18] 53% | [5]; at 100.0 µM 54% | [6]; at 1.2 µM 1% | [6]; at 3.7 µM 6% | [6]; [17] 17% | [6]; at 11.0 µM 18% | [6]; at 33.0 µM 31% | [6]; [18] 59% | [6]; at 50.0 µM 56.8% | [6]; at 100.0 µM 46% | [7]; at 1.2 µM 13% | [7]; at 3.7 µM 24% | [7]; at 11.0 µM 37% | [7]; at 33.0 µM 53% | [7]; at 100.0 µM 63% | [8]; [17] 31% | [9]; at 1.2 µM -3% | [9]; at 3.7 µM 5% | [9]; at 11.0 µM 29% | [9]; at 33.0 µM 39% | [9]; at 100.0 µM 43% | [10]; [17] 12% | [10]; [18] 40% | [11]; at 1.2 µM 9% | [11]; at 3.7 µM 19% | [11]; [17] 30% | [11]; at 11.0 µM 15% | [11]; at 33.0 µM 43% | [11]; at 100.0 µM 52% | [12]; at 1.2 µM -4% | [12]; at 3.7 µM -4% | [12]; at 11.0 µM 6% | [12]; at 33.0 µM 17% | [12]; at 100.0 µM 27% | [13]; at 1.2 µM 0% | [13]; at 3.7 µM 6% | [13]; at 11.0 µM 17% | [13]; at 33.0 µM 28% | [13]; at 100.0 µM 44% | [14]; at 1.2 µM 0% | [14]; at 3.7 µM 6% | [14]; at 11.0 µM 23% | [14]; at 33.0 µM 35% | [14]; at 100.0 µM 45% | [15]; [17] 47% | [16]; at 1.2 µM -2% | [16]; at 3.7 µM 1% | [16]; at 11.0 µM 13% | [16]; at 33.0 µM 23% | [16]; at 100.0 µM 36%

— PubChem BioAssay (NCI)
